The values below come from PubChem BioAssay (EPA / NIEHS).

Several values for one entry are separate records, joined by “and”; a condition that tells them apart may be missing. Equal entries are not always repeated. Results filed as inconclusive are left out. Some structures have more than one record in an assay (separate samples or runs), and their calls can disagree. Activity calls are given as the source filed them. Rule for the calls: active = hit-call score of the fitted dose curve at least 0.9, where 1 is the maximum; inconclusive = response in the unintended direction; inactive = score below 0.9.

The assay deals with human AMP-activated Protein Kinase, alpha 1 (AMPKa1), PRKAA1 (gene 5562) (UniProt Q13131). Description: NVS_ENZ_hAMPKa1: NovaScreen (NVS) Enzymatic Assay for human AMP-activated Protein Kinase, alpha 1 (AMPKa1) (AID 2283130). The procedure: NVS_ENZ_hAMPKa1 is a biochemical, single-readout assay that uses extracted gene-proteins in a cell-free assay. Measurements were taken 1 hour after chemical dosing in a 384-well plate.NVS_ENZ_hAMPKa1 is one of one assay component(s) measured or calculated from the NVS_ENZ_hAMPKa1 assay. It is designed to make measurements of enzyme activity, a form of enzyme reporter, as detected with fluorescence intensity signals by Fluorescence and electrophoretic mobility shift technology.Data from the assay component NVS_ENZ_hAMPKa1 was analyzed into 1 assay endpoint. This assay endpoint, NVS_ENZ_hAMPKa1, was analyzed in the positive analysis fitting direction relative to DMSO as the negative control and baseline of activity. Using a type of enzyme reporter, loss-of-signal activity can be used to understand changes in the enzymatic activity as they relate to the gene PRKAA1. Furthermore, this assay endpoint can be referred to as a primary readout, because this assay has produced multiple assay endpoints where this one serves a enzymatic activity function. To generalize the intended target to other relatable targets, this assay endpoint is annotated to the kinase intended target family, where the subfamily is serine/threonine kinase.
Sequence of human AMP-activated Protein Kinase, alpha 1 (AMPKa1), PRKAA1 (gene 5562) (Q13131 whole entry, looked up): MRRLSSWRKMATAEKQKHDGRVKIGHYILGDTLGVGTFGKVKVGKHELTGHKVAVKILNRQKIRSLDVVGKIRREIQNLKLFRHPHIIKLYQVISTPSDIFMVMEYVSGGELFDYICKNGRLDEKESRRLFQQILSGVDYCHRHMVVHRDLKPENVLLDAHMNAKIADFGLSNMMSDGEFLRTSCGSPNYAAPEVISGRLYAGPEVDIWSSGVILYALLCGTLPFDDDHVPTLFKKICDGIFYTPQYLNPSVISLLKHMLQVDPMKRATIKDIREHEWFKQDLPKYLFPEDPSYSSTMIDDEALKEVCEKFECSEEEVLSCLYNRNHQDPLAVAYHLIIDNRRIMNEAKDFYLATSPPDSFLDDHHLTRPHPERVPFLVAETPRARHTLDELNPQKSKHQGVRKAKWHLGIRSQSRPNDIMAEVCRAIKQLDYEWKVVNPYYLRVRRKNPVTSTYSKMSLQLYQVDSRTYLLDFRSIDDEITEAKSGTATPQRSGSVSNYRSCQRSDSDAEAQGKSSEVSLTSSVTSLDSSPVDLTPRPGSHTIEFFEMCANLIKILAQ
Binding assays used specific radioligands (tritiated, iodinated) with non-radioactive competitive displacement ligands in agonist or antagonist protocols (as indicated) and various reference compounds and inhibitors to titrate specific binding to receptors and transporters. Most enzyme assays (CYPs, kinases, phosphatases, proteases, HDACs) used recombinant protein and specific substrates (fluorescence mostly, some colorimetric and radioactive) and inhibitors, followed by a biochemical separation of substrate and product. All assays for the biochemical HTS were initially run in duplicate at a single concentration (10 uM for CYP450 assays and 25 uM for all others). Assay-chemical combinations meeting a pre-defined threshold (e.g., 30% inhibition and other criteria defined below) were then run in singleton concentration-response format with maximum concentration of 20 uM for CYPs and 50 uM for all others. Each assay was run with positive and negative controls, and concurrent controls on every plate. The follow-up (secondary) screen tested active chemical-pairs in concentration series, as well as a few additional assays not tested in the primary screen, some selected negative inactives, and several cases re-run in the concentration series for confirmatory purposes.
For `CC(C)CCCCCCc1ccc(O)cc1`, the call was inactive. For `O=C(O)C1(C(=O)Nc2ccc(Cl)cc2Cl)CC1`, the AC50 was 7.12 µM (active).

As for `S=C([S-])NCCNC(=S)[S-].[Mn+2]`, the AC50 is 8.83 µM (active). Turning to `CC1(C)NC(=O)NC1=O`, the compound was classed as inactive. Consider `CN1C(=O)N(c2ccccc2Br)Cc2cnc(Nc3ccc4c(c3)OCC(CO)O4)nc21` (stereo not given), for which the call was inactive. In the case of `S=C(S)NCCNC(=S)S.[Mn+2].[S-]C([S-])=NCCN=C([S-])[S-].[Zn+2]`, the concentration at half-maximal activity (AC50) was 1.87 µM (active) and 1.32 µM (active) and 2.26 µM (active). In the case of `CCCCCC(=O)O`, the call was inactive. On the same count and under the same terms, as for `CCOC(=O)C(C)(C)Oc1ccc(Cl)cc1`, the entry is “inactive”; as for `c1ccc(C[n+]2cccc3ccccc32)cc1`, “inactive”; as for `Cc1ncc([C@@H](CCCCCCc2ccc3c(n2)NCCC3)CC(=O)O)cn1`, “inactive”. On to `CCCCCCCC/C=C\CCCCCCCC(=O)OC[C@@H](O)[C@H]1OC[C@H](O)[C@H]1O`, for which the compound was classed as inactive. Turning to `CCc1c(C(=O)NN2CCCCC2)nn(-c2ccc(Cl)cc2Cl)c1-c1ccc(Br)cc1`, the compound was classed as inactive. For the compound `CN(C)c1ccc(N=NS(=O)(=O)O)cc1`, the result was inactive. As for `O=C(Oc1ccccc1)c1cccc(C(=O)Oc2ccccc2)c1`, the call was inactive. For `Cc1ccc(N)cc1O`, the call was inactive. Regarding `CCN(CC)C(=O)c1cc(S(=O)(=O)Cc2ccccc2)c(N2CCC(c3ccccc3)CC2)cc1N(CC)CCN(C)C`, the half-maximal activity concentration (AC50) was 34.9 µM (active). In the case of `O=C(O)c1cccc(Oc2ccccc2)c1`, the compound was classed as inactive.

On to `O=[N+]([O-])c1ccc(Cl)cc1`, for which the call was inactive. `O=C(c1ccc(OCCN2CCCCC2)cc1)c1c(-c2ccc(O)cc2)sc2cc(O)ccc12`: the half-maximal activity concentration (AC50) is 18.9 µM (active). Take `Cc1nc(-c2ccc3c(c2)CCN(CCC2CCC(NC(=O)/C=C/c4ccc(F)cc4)CC2)CC3)no1` (stereo not given): the compound was called inactive. With `CNS(=O)(=O)c1cc(C(=O)N2CCC(CCN3C4CCC3CC(n3c(C)nc5ccccc53)C4)(c3cccc(F)c3)CC2)c(Cl)cc1F` (stereo not given), the half-maximal activity concentration (AC50) is 36 µM (active).

For `CC/C(=C(\c1ccccc1)c1ccc(OCCN(C)C)cc1)c1ccccc1`, the compound was called inactive and the AC50 was 25.4 µM (active). Regarding `CC(C)CC(C)(O)C#CC(C)(O)CC(C)C` (stereo not given), the result was inactive. Take `COc1cccc(-c2ccc(/C=C\CN3CCCCCC3)cc2Cl)c1`: the AC50 was 34.6 µM (active). As for `COc1ccc(OC(F)(F)F)cc1CN[C@H]1CCCN[C@H]1c1ccccc1`, the compound was called inactive. On the same count and under the same terms, as for `CN(C)C(=O)NC1(c2ccccc2)CCN(CCC[C@]2(c3ccc(Cl)c(Cl)c3)CCCN(C(=O)c3ccccc3)C2)CC1`, the entry is “inactive”; as for `O=C1c2ccccc2C(=O)N1CCc1noc(-c2ccc(CN3CCCCCC3)s2)n1`, “inactive”. As for `CNC(=O)[C@H]1O[C@@H](n2cnc3c(NCc4cc(Cl)ccc4OCc4cc(C)no4)ncnc32)[C@H](O)[C@@H]1N`, the compound was called inactive. As to `CCN(CC)C(=S)SSC(=S)N(CC)CC`, the compound was called inactive. Turning to `NCCO`, the compound was classed as inactive. Still for that read-out and setting: as for `O=C(OCCCCCOC(=O)c1ccccc1)c1ccccc1`, the entry is “inactive”. With `CCCCCCCCCCCCc1ccccc1S(=O)(=O)O`, the AC50 is 11.3 µM (active).

Take `O=C1O[C@H]([C@@H](O)CO)C(O)=C1O`: the result was inactive.

`O=C(O)c1ccccc1C(c1ccc(O)cc1)c1ccc(O)cc1`: the result was inactive.

Take `N[C@@H](Cc1cc(I)c(Oc2ccc(O)c(I)c2)c(I)c1)C(=O)O`: the compound was classed as inactive.

As to `O=c1[nH]cnc2c1ncn2[C@H]1CC[C@@H](CO)O1`, the compound was called inactive.

On to `O=C(OCCOCCOC(=O)c1ccccc1)c1ccccc1`, for which the call was inactive. For the compound `CCCCCCCCCCCCc1ccccc1`, the result was inactive. With `O=C(O)Cc1cc(I)c(Oc2ccc(O)c(I)c2)c(I)c1`, the compound was called inactive.
